High-throughput results deposited in PubChem by National Center for Advancing Translational Sciences (NCATS).
The full list was thinned out, with hits kept by preference.
Pf Dd2 growth: blocks in vitro growth of P. falciparum Dd2; 120,000 tested, 4.3% active; P. falciparum Dd2 growth, SYBR Green, 72 h; Potency, µM (doses to about 28.9 µM), for the others: top-dose activity, negative = inhibition, usual class: inhibitors; AID 1347417; active means well fitted inhibition curve with a large enough effect;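 further: plate controls were DMSO vehicle for no effect and reference drug for full effect; nearly all actives have a fitted effect of over 65% in size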
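Infected erythrocytes (Dd2, 0.3% parasitemia, 2.5% hematocrit final) are added to compound in RPMI-1640/Albumax II medium, grown 72 h at 37C in low oxygen, then lysed with saponin/Triton-X containing SYBR Green and read by fluorescence.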
Active calls of the source: *; i = inactive; ! = repeats disagree; [ ] = remark or other dose. Potency means the concentration at half of the fitted maximal effect.

SMILES	Pf Dd2 growth
O=C(NC1CCCC1)N1CCc2nc(-c3ccc(Cl)cc3)nc(-c3ccccc3)c2C1	i
COC(=O)c1cc2n(n1)CCCN(C(=O)c1cc(CC(C)C)no1)C2	-25%
CC(=O)N1CCCN(CC[C@H]2CN(C(=O)CC(C)(C)C)CC[C@H]2CC(=O)O)CC1	10%[44.1 µM]
Cc1cc(=O)n(CC(=O)Nc2ccc(C)c(Cl)c2)c(N2CCC(C)CC2)n1	-22%
CC1(C)CN(C(=O)OC(C)(C)C)CCN1	2%[44.1 µM]
O=C(CN1CCCc2nc(C3CC3)ncc2C1=O)NCCCn1cccn1	2%
Cc1cc(=O)n(CC(=O)Nc2ccc(Br)cc2)c(N2CCC(C)CC2)n1	-24%
N#Cc1ccc(C(=O)NCc2ccc3c(c2)CCN3C(=O)c2ccc(F)cc2)cc1	5µM*
CCOC(=O)c1ccccc1NC(=O)CN1C(=O)NC(c2ccc(C)cc2)C2=C1COC2=O (configuration not stated)	-11%
Cn1cc(CCC(=O)Nc2ccc3c(c2)C(=O)N2CCC[C@H]2C(=O)N3)c2ccccc21	-9%
Cn1nc(C(=O)N2CCCC(CN3CCCC3)CC2)c2ccccc21 (configuration not stated)	3.2µM*
CCCn1cc(CN2C[C@@H]3C(=O)N(Cc4ccc5c(c4)OCO5)C(=O)[C@@H]3C2)c2ccccc21	i
CCOc1ccc(-c2cc3nc(C4CCN(C(=O)OC(C)(C)C)CC4)c(C(=O)Nc4c(C)cccc4C)cn3n2)cc1	2.5µM*
COc1ccc(-n2ncc(C(=O)Nc3ccc(C)cc3Cl)c2C2CCN(C(=O)OC(C)(C)C)CC2)cc1	-7%
O=C(CC1CCN(S(=O)(=O)c2ccccc2)C1)NCc1ccccc1 (configuration not stated)	-20%
O=C(NCCc1noc(-c2ccncc2)n1)C1(S(=O)(=O)c2ccc(Cl)cc2)CC1	17%
COc1ccc(-n2nc(C(=O)N3CCN(c4cccc(C)c4)C(C)C3)c3c4ccccc4n(C)c3c2=O)cc1 (configuration not stated)	11µM*
O=C1CC(c2nc(-c3cn4ccccc4n3)no2)CN1Cc1ccncc1 (configuration not stated)	7%
COCCN1CCC2(CCC1=O)CN(Cc1cccc(Cl)c1)CCN2C (configuration not stated)	-13%
Cc1nonc1CN(C)C(=O)CC(c1ccccc1)c1cccc(Cl)c1 (configuration not stated)	-21%
CNC(=O)c1cc[nH]c1C1CCCN(C(=O)Cc2cccnc2)C1 (configuration not stated)	7%
COc1ccc(NC(=O)c2nnn(CC(=O)Nc3c(C)cc(C)cc3C)c2N)cc1OC	34%
O=C(NCc1cccnc1)[C@@H]1C[C@@H](c2ccc(F)cc2)N(CCOc2ccccc2)C1	8.9µM*
O=C(Cc1c[nH]c2ccccc12)N[C@H](Cc1ccccn1)C1CC(O)C1 (some centres not stated)	-1%
Cc1cccc(CN2C(=O)c3ccccc3S(=O)(=O)c3ccc(C(=O)OCC4CCCO4)cc32)c1 (configuration not stated)	11%
SMILES	Pf Dd2 growth
COCCNC(=O)N[C@@H]1CN(Cc2ccccc2)C[C@H]1CN(C)C	-11%
CCOC(=O)c1c(Nc2cccc(C)c2)nnc(-c2ccccc2)c1-c1ccccc1	i
O=C1Nc2ccccc2O[C@H]2C[C@@H]1N(Cc1ccc3ccccc3n1)C2	-2%[44.1 µM]
COc1cccc(CN2CC[C@@H]3CN(S(C)(=O)=O)[C@@H]3C2)c1OC	i
CN(C)CCN(Cc1ccco1)C(=O)c1oc2ccccc2c1NC(=O)c1ccccc1	11µM*
CN(C)C[C@@H]1CN(Cc2ccncc2)C[C@H]1NS(=O)(=O)Cc1ccccc1	-3%
COc1ccc(F)cc1-c1ccc(C(=O)O)cc1	i
CN(C)C(=O)c1cc(-c2cnccc2Cl)c2cccn2n1	11%
Brc1csc(CN2CCc3nc(Nc4ccccc4)ncc3C2)c1	10µM*
O=C(CN1CCCc2nc(C3CC3)ncc2C1=O)N1CCc2ccccc2C1	5%
O=C(c1cccs1)C1CCCN(Cc2nc(CCc3ccccc3)no2)C1 (configuration not stated)	-18%
N#Cc1cccc(CN2CCC3(CCN(Cc4ccncc4)CC3)C(CO)C2)c1 (configuration not stated)	-8%
CCOC(=O)C1=C(C)N=C2SC=C(CC(=O)Nc3ccc(C)c(C)c3)N2C1c1cccc(OC)c1 (configuration not stated)	8.9µM*
Cn1cccc1CN1CCn2c(nnc2-c2cccnc2)C1	-13%[44.1 µM]
COc1cncc(CN2CC[C@@H]3OCC(=O)N(Cc4ccccc4)[C@H]3CC2)c1	-9%[44.1 µM]
COCC1CN(C(C)=O)CC12CCN(C(=O)COc1cccc(C)c1)CC2 (configuration not stated)	i
CN1C(=O)c2cccn2CC1CNC(=O)CC1CCCC1 (configuration not stated)	22%
COc1cc2c(cc1OC)C(COc1ccc(F)cc1)N(C(=O)C(C)C)CC2 (configuration not stated)	-8%
O=C(NCCc1ccccc1)C1CCCN(C2CCN(Cc3ccncc3)CC2)C1 (configuration not stated)	10µM*
O=c1c2ccccc2nc(/C=C/c2cccc3ccccc23)n1-c1ccccc1Cl	-4%
Cc1ccc(NC(=O)/C=C/c2ccccc2Cl)cc1Cl	2.8µM*
C[C@@H]1CN(C(=O)Cc2c(F)ccc(Cl)c2F)CC[C@]1(C)O	2%
Cc1ccc(F)c(NC(=O)C2CN(S(=O)(=O)C3CC3)CC23CCCCC3)c1 (configuration not stated)	-1%
CCCN(CC1CCOC1)S(=O)(=O)c1cc(Cl)ccc1OC (configuration not stated)	20%[5.79 µM]
COCCn1c(SCC(=O)c2c(C)[nH]c3ccccc23)nc2cc(C(=O)NC(C)C)ccc2c1=O	-27%
SMILES	Pf Dd2 growth
Cc1ccc(C(=O)NCCn2cccc2-c2nc(-c3ccc4c(c3)OCO4)no2)cn1	-12%
Cc1ccc(CN2C(=O)C3(c4ccccc42)N(c2ccc(C)c(Cl)c2)C(=O)CS3(=O)=O)cc1 (configuration not stated)	-8%
COc1ccc(-c2cc(C(F)(F)F)nc(SCCC(=O)Nc3cc(C)ccc3O)n2)cc1	1µM*
Cc1ccc(-c2nnc(Nc3ccc(O)cc3)c3ccccc23)cc1S(=O)(=O)NCC1CCCO1 (configuration not stated)	5µM*
C[S+](=O)([O-])N1CCC2(CC1)C(=NC1CCCC1)NC(=O)N2c1cc(F)cc(F)c1	24%
COCCN1CCOC[C@H]2CCNC[C@H]21	-1%
Cc1cc2nc3n(c(=O)c2n1CC(=O)Nc1ccc(Cl)cc1)CCCCC3	i
COc1ccc(CCNC(=O)Cc2c(C)c3cc4c(C)coc4c(C)c3oc2=O)cc1	-20%
Cc1cccc(Cn2c(=O)c(-c3noc(C)n3)c3n(c2=O)CCCCC3)c1	i
CN(C)CCNC(=O)c1nc(-c2ccccc2)cc2[nH]ccc12	i
CCCN(C(=O)c1cn(CC(C)C)c(=O)c2cc(OC)c(OC)cc12)c1cccc(C)c1	-17%
CC(C)c1nnc(C2CN(C(=O)c3ccc(Cl)s3)CC23CCOCC3)o1 (configuration not stated)	-13%
COc1ccc(-c2nn(-c3ccccc3C)cc2CN2CCCN(C)CC2)cc1F	7.9µM*
